Screening results as filed in PubChem.
This is a sample that favours compounds with a hit; in the whole collection about 1.7% have one here.
m5-HT2A agonist = mouse Htr2a agonists via beta-arrestin recruitment, primary screen, cell-based, luminescence | 5-hydroxytryptamine receptor 2A (Mus musculus), P35363 | CHO-K1 mHTR2A beta-arrestin complementation; percent of 30 µM serotonin response | activation, % at 7.6 µM | 360,000 compounds, 0.66% hits | AID 624169, 2012;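 active means activation above a run cutoff, the mean activation of all tested compounds plus 3 SD, cut at about 14% in these data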
Target sequence (P35363 whole entry, looked up): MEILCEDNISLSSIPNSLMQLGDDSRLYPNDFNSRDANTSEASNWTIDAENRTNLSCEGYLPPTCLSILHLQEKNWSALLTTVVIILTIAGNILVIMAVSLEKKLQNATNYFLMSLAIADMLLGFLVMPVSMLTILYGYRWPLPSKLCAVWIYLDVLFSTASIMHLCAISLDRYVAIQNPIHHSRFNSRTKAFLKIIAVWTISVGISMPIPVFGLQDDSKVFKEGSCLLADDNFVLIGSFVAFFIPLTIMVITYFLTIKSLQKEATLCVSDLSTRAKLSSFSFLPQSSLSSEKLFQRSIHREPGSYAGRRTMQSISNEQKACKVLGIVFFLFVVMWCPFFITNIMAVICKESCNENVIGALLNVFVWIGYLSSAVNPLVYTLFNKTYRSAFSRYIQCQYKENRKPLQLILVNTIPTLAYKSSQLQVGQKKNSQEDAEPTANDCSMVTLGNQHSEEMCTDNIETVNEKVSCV
LANA-H2B inh = blockers of LANA interaction with H2A/H2B – biochemical, FP readout, HTS, primary screen; inhibition, % (test concentration not listed); 320,000 compounds, 0.6% hits; Protein LANA1 (Human herpesvirus 8 type P (isolate GK18)), Q9QR71; cell-free LANA-H2A/H2B peptide, fluorescence polarization; in the data active means inhibition mostly above about 10%, no sharp cut-off; inactive means mostly below about 6.7%
CTSL1 counter = Fasciola hepatica cathepsin L1 inhibitors, primary screen, counter-screen for PFM18AAP inhibitor project, biochemical, QFRET, fluorogenic peptide substrate. recombinant F. hepatica cathepsin L1, Z-Leu-Arg-MCA fluorescence. inhibition, % at 5.96 µM. 300,000 compounds, 0.49% hits;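 active means inhibition above the mean of all tested compounds plus 3 SD, set per screening campaign, cut at about 17% in these data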
HDAC3 inh = HDAC3 deacetylase inhibitors, primary screen, biochemical, fluorescence, cell-free homogeneous | Histone deacetylase 3 (Homo sapiens), O15379 | recombinant HDAC3, fluorogenic peptide/trypsin coupled | inhibition, % at 8.3 µM | 320,000 compounds, 0.15% hits | AID 2718, 2010; in the data active means inhibition above about 26%, passing the limit was not always enough
Each line names hits and unclear results; the compound was inactive in the other large screens.

CCN(C(=O)CSc1nnnn1-c1ccc(Cl)cc1)C1CCS(=O)(=O)C1 (configuration not stated)	none (no result: CTSL1 counter)
CCC1CCCCN1Cc1nc2c(c(=O)n(C)c(=O)n2C)n1CC(C)C (configuration not stated)	none
Oc1ccc(C2C[C@H]3CC[C@@H]2C3)cc1O (some centres not stated)	none
CCN(CC)c1ccc(S(=O)(=O)N2CCOCC2)cc1NC(=O)CN1CCc2ccccc2C1	LANA-H2B inh 33
O=C(CCl)Nc1cccc(Oc2cnccn2)c1	CTSL1 counter 56
CC(=O)Nc1ccc(S(=O)(=O)N2CCC(C(N)=O)(N3CCCCC3)CC2)cc1	none
COc1ccc(C(=O)Oc2ccc(=O)n(-c3ccccc3)n2)cc1	HDAC3 inh 76
COCCNC(=S)NNC(=O)c1ccco1	LANA-H2B inh 61.0
COC(=O)NC1CC2C=CC1C1C=CC21 (configuration not stated)	none (no result: LANA-H2B inh, CTSL1 counter, HDAC3 inh)
CC1(C)S[C@@H]2[C@H](NC(=O)C(C(=O)O)c3ccccc3)C(=O)N2[C@H]1C(=O)O (some centres not stated)	LANA-H2B inh 27 (no result: CTSL1 counter, HDAC3 inh)
COc1ccc(-c2nc(CS(=O)CC(=O)NC3CCCCC3C)c(C)o2)cc1 (configuration not stated)	none
CCC(=O)c1ccc(OCc2ccc(C(=O)OC)cc2)cc1	LANA-H2B inh 14
COc1cc(/C=C/C(=O)O)ccc1O	none
O=C(COC(=O)c1ccc([N+](=O)[O-])s1)NNC(=O)c1ccccc1	none (no result: CTSL1 counter)
c1ccc(-c2ccccc2OCCCN2CCCCCC2)cc1	LANA-H2B inh 84
O=C(Cn1cnc2c(NCc3ccccc3)ncnc21)N1CCN(c2ccccn2)CC1	none (no result: LANA-H2B inh, CTSL1 counter, HDAC3 inh)
COc1ccc(C(=O)C2CCCN(Cc3ccc4c(c3)OCCO4)C2)cc1F (configuration not stated)	none
COc1ccc(-n2c(=S)[nH]c3cc(C(=O)NCc4ccco4)ccc3c2=O)c(OC)c1	CTSL1 counter 18.6
NC(=O)c1oc2ccccc2c1NC(=O)c1ccc([N+](=O)[O-])o1	CTSL1 counter 26.0
NC(=O)SCC(=O)Nc1cccc(Cl)c1	HDAC3 inh 39
COC(=O)c1ccc(NC(=O)C(=O)NCC2CCCO2)cc1 (configuration not stated)	CTSL1 counter 17
O=C(C1=C(O)C(=O)N(CCN2CCOCC2)C1c1ccc(F)cc1)c1cc2ccccc2o1 (configuration not stated)	none
O=C(/C=C/c1ccccc1)NC(NC(=S)Nc1cccc(Cl)c1)C(Cl)(Cl)Cl (configuration not stated)	CTSL1 counter 18
COc1ccc(S(=O)(=O)Nc2c(O)ccc3ccccc23)cc1OC	none
CC(=O)Nc1ccc(NC(=O)COC(=O)c2ccc(S(=O)(=O)N(C)c3ccccc3)cc2)cc1	none (no result: LANA-H2B inh, CTSL1 counter, HDAC3 inh)
CCCN(CC(=O)Nc1ccccc1C)C(=O)Cc1c(C)nc2ccccc2c1C	LANA-H2B inh 140 (no result: CTSL1 counter)
CCOC(=O)CCCCC(=O)c1[nH]c(=O)[nH]c1C[n+]1ccccc1	LANA-H2B inh 17.4 (no result: m5-HT2A agonist)
S=c1nccc(-c2ccc3c(c2)CCO3)[nH]1	none
COc1ccc(C(=O)Nc2ccccc2C(=O)NC(C(=O)NCc2ccco2)C(C)C)cc1 (configuration not stated)	CTSL1 counter 48
O=C(COC(=O)c1ccc([N+](=O)[O-])s1)NCc1ccc(F)cc1	CTSL1 counter 80
Cc1ccc(C)c(C(=O)COC(=O)c2ccc(C)c(S(=O)(=O)N3CCOCC3)c2)c1	LANA-H2B inh 14 (no result: CTSL1 counter)
CC(=O)NCCNC(=O)C1(C)Cc2c(-c3ccccc3)ccnc2O1 (configuration not stated)	none (no result: LANA-H2B inh, CTSL1 counter, HDAC3 inh)
CN(CCC1CCOCC1)C(=O)CC1C(=O)NCCN1Cc1c(F)cccc1Cl (configuration not stated)	LANA-H2B inh 40
O=C1C(=O)N(CCS(=O)(=O)c2ccccc2)c2ccc(Cl)cc21	none
CCCC(=O)Nc1ccc(S(=O)(=O)Nc2cc(OC)ncn2)cc1	none (no result: LANA-H2B inh, CTSL1 counter, HDAC3 inh)
COc1cc2c(cc1O)[C@@H]1Cc3cc(OC)c(OC)cc3C(C2)N1C	none
C=CCC[C@H](Cc1ccc(F)cc1)C(=O)OC[C@@H](NC(=O)[C@@H](CC=C)CC(=O)N[C@@H](CO)Cc1ccccc1)C(C)(C)C	HDAC3 inh 32 (no result: CTSL1 counter)
COc1cccc(NC(=O)CC2C(=O)NC3CCCCC3N2C(=O)c2ccccc2)c1 (configuration not stated)	none
COc1ccc(-c2csc3ncn(CC(=O)N4CCOCC4)c(=O)c23)cc1	LANA-H2B inh 16
Cc1cc(NC(=O)NC(=O)c2ccccc2F)no1	none
Cn1c(=O)cc2c3c(c(N4CCCCC4)ccc31)C(=O)c1ccccc1-2	LANA-H2B inh 22
C[C@@]12CCC=C[C@H]1[C@H](c1ccc(F)c(/C=C/c3ccccc3)c1)N(Cc1ccccc1)C2=O	HDAC3 inh 31
CCc1nnc(NC(=O)CCC(=O)N2CCN(Cc3ccc(Cl)cc3)CC2)s1	none
COc1ccc(C(=O)Nc2ccccc2C(=O)N(Cc2ccco2)C(C(N)=O)C(C)C)cc1 (configuration not stated)	CTSL1 counter 38
CC(=O)c1ccc(S(=O)(=O)NCCC(=O)NC(C)c2ccncc2)cc1 (configuration not stated)	none (no result: LANA-H2B inh, CTSL1 counter, HDAC3 inh)
N#C/C(N=Nc1ccccc1O)=N\Nc1ccccc1O	CTSL1 counter 33.6
Cc1cc(C)c2c(=O)cc(C(F)F)oc2c1	CTSL1 counter 17
COC(=O)c1ccn(CSc2c(F)c(F)cc(F)c2F)n1	none (no result: LANA-H2B inh, CTSL1 counter)
COC(=O)c1ccc(NC(=O)COC(=O)COc2cccc3c2OC(C)(C)C3)cc1	none (no result: CTSL1 counter)
O=C(NCc1ccc(Cl)cc1)C1CCN(S(=O)(=O)c2ccc(N3CCCC3=O)cc2)CC1	none
Cc1ccc2c(c1)c(=O)c1c3n2CCN(C(=O)CCl)C3CC1 (configuration not stated)	CTSL1 counter 77
O=c1[nH]cnc2c1ncn2C1CCC(CO)O1 (configuration not stated)	none (no result: LANA-H2B inh, CTSL1 counter, HDAC3 inh)
CCn1nc(C(=O)Nc2nc(-c3ccccn3)cs2)c2ccccc2c1=O	none (no result: CTSL1 counter)
COc1ccc(F)cc1-c1cc(C(=O)NCc2ccccc2)[nH]n1	none (no result: LANA-H2B inh, CTSL1 counter, HDAC3 inh)
O=C1[C@H]2[C@@H](c3ccccc3)N[C@]3(CCCN(Cc4ccc(F)cc4)C3=O)[C@H]2C(=O)N1Cc1ccccc1	none (no result: LANA-H2B inh, CTSL1 counter, HDAC3 inh)
CC(=O)Oc1ccccc1C(=O)C=Cc1cccc([N+](=O)[O-])c1	none (no result: LANA-H2B inh, CTSL1 counter, HDAC3 inh)
CC(C)CN(C(=O)CSc1n[nH]c(-c2cccs2)n1)C1CCS(=O)(=O)C1 (configuration not stated)	none (no result: CTSL1 counter)
